# Arbovirus anti = antivirals against arbovirus infection; 200,000 tested, 0.37% active; inhibition, % at 10 µM; AID 1251; arbovirus infection cell-based antiviral screen; in the data active = inhibition above about 30%
# Redox H2O2 prof = compounds producing H2O2 with reducing agent – biochemical, NIH compound library profiling, artefact control for MLSCN library redox annotation, primary screen; DTT-dependent redox cycling H2O2, phenol red/HRP absorbance; 100% = 100 µM peroxide control, 0% = buffer; 200,000 tested, 0.03% active; AID 878; activation, % at 10 µM;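 active = activation of at least 50% relative to the plate's high and low controls in the primary single-dose screen; inactive = activation below 50%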;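 also: compound incubated with DTT at 0.8 mM final as the reducing agent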
# p97 ATPase inh = inhibitors of human p97 ATPase; recombinant p97 ATPase, Kinase-Glo ATP luminescence, 3 h; P55072; 220,000 tested, 0.42% active; AID 1481; inhibition, % at 8 µM; in the data active = inhibition above about 15%;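 also: 0% = DMSO vehicle and 100% = wells lacking enzyme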
# S1P4 ag = agonists of human S1P4 receptor. O95977. S1P4-expressing cell line, agonist reporter assay. activation, % at 4.98 µM. 220,000 tested, 0.35% active. AID 1509; in the data active = activation above about 11%;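 also: 0% = DMSO vehicle and 100% = reference agonist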
# Target sequence (O95977 whole entry, looked up): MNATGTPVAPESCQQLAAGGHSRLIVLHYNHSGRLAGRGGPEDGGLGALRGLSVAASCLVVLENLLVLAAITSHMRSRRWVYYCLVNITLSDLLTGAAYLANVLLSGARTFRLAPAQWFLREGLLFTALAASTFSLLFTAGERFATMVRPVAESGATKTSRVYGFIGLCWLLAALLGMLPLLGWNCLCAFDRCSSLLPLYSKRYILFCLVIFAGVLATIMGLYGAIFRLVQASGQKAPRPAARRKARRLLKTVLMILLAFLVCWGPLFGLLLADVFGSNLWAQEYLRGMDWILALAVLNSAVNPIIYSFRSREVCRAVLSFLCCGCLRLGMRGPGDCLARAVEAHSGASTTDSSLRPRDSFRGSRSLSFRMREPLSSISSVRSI
# S1P4 antagonist = antagonists of human S1P4 receptor | 220,000 tested, 0.26% active | inhibition, % at 4.98 µM | AID 1510 | O95977 | S1P4-expressing cells, antagonist mode, reporter read-out; in the data active = inhibition above about 29%;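 also: 0% = wells stimulated with agonist and 100% = vehicle wells without agonist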
# S1P3 antag-1 = S1P3 (human) receptor antagonism; inhibition, % at 4.98 µM; 170,000 tested, 0.27% active; Q99500; AID 485; CHO S1P3 NFAT-BLA reporter, FRET fluorescence, antagonist mode;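 active = inhibition above the plate cutoff, the mean inhibition of test wells on that plate plus 3 SD, cut at about 28% in these data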;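 also: cells challenged with S1P at its EC80 of 0.8 µM; blue over green emission ratio from cleaved BLA substrate after 4 h stimulation; 0% = S1P-stimulated wells and 100% = unstimulated DMSO-only wells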
# S1P3 antag-2 = human S1P3 receptor antagonism, confirmation | shares compounds with S1P3 antag-1 | CHO S1P3 NFAT-BLA reporter, FRET, antagonist mode | inhibition, % at 4.98 µM | 240 tested, 30% active | AID 1429;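 active = inhibition above the hit threshold that was computed for the earlier primary screen, cut at about 30% in these data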;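 also: 0% = S1P-stimulated wells and 100% = unstimulated DMSO-only wells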
# Redox H2O2 DR = confirmation of DTT-dependent redox cycling H2O2 generators. shares compounds with Redox H2O2 prof. phenol red-HRP absorbance. EC50, µM. 60 tested, 40% active;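 active = EC50 under a set limit for hydrogen peroxide production with the reducing agent DTT present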
# p97 inh conf = human p97 ATPase inhibition, confirmation | recombinant p97 ATPase, Kinase-Glo ATP luminescence | inhibition, % at 8 µM | shares compounds with p97 ATPase inh | AID 1517 | 760 tested, 44% active;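 active = percent inhibition of p97 ATPase above a set limit, the primary screen's mean plus 3 SD, cut at about 15% in these data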;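 also: 0% = DMSO wells and 100% = wells lacking p97 protein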
# S1P4 ag conf = confirmation of human S1P4 receptor agonists | shares compounds with S1P4 ag | S1P4 agonist cell-based reporter assay | activation, % at 4.98 µM | 740 tested, 7% active; in the data active = activation above about 12%;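 also: 0% = vehicle and 100% = full reference agonist response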
# S1P1 ag = activates human S1P1, counter-screen for S1P4 agonists | activation, % at 4.98 µM | shares compounds with S1P4 ag | 740 tested, 4% active | S1P1 agonist cell-based assay, activation | AID 1563; in the data active = activation above about 21%;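 also: 0% = vehicle wells and 100% = reference agonist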
# S1P4 antag conf = confirmation of human S1P4 receptor antagonists; S1P4-expressing cell line, antagonist mode, reporter read-out; inhibition, % at 4.98 µM; 520 tested, 71% active; shares compounds with S1P4 antagonist; in the data active = inhibition above about 30%
# S1P1 antag = counter-screen for S1P4 antagonists: antagonists of human S1P1; shares compounds with S1P4 antagonist; cell-based S1P1 antagonist counterscreen, inhibition; 520 tested, 37% active; inhibition, % at 4.98 µM; in the data active = inhibition above about 40%;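 also: receptor stimulated with S1P near its EC80; 0% = agonist stimulated wells and 100% = vehicle only wells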
# * hit, by the source's call; . = not tested or not shown. In the library only some 1.6% were active in any assay of this set; here they are far more common.
SMILES,Arbovirus anti,Redox H2O2 prof,p97 ATPase inh,S1P4 ag,S1P4 antagonist,S1P3 antag-1,p97 inh conf,others
CCn1nc(-c2ccccc2)nc2c(=O)n(C)c(=O)nc1-2,0,140*,37*,2,11,103*,34*,Redox H2O2 DR=0.9*
O=S1(=O)CC2(N3CCOCC3)CCCCC21 (stereo not given),3,-1,1,1,-4,-2,.,
Cc1cc(N2C(=O)C3CCCN3C2c2ccccc2)no1 (stereo not given),2,0,0,0,2,-15,.,
CN1C[C@@H]2C[C@@H](c3cccn3-c3ccccn3)N3CCC[C@@]23C1=O,1,-2,2,0,7,-6,.,
O=C1C(=O)c2ccccc2-c2ccccc21,-34,284*,32*,-3,99*,.,38*,Redox H2O2 DR=0.71*;S1P4 antag conf=116*;S1P1 antag=143*
Clc1ccccc1CNC1CN2CCC1CC2 (stereo not given),0,1,6,3,-11,3,.,
O=C(O)CC1OCC=C2CN3CCC45C6=CC(=O)C(=O)C([N+](=O)[O-])=C6NC4C1C2CC35 (stereo not given),.,.,38*,1,1,0,37*,
CN1C(=O)C(=Cc2ccc(N3CCOCC3)o2)C(=O)N(C)C1=S,5,9,19*,-1,-2,3,-2,
CCCCNC(=O)c1c(N)n(CCCOC)c2nc3ccccc3nc12,-20,-3,22*,3,-28,.,-2,
Nc1ccccc1-[n+]1c(-c2ccccc2)cc(-c2ccccc2)cc1-c1ccccc1,.,.,16*,2,-8,-9,10,
COc1ccccc1CCNC1CCCC(C)C1 (stereo not given),-3,0,2,-1,-18,7,.,
COC(=O)CC1NC2CCCCC2NC1=O (stereo not given),4,0,3,2,-35,-36,.,
CC(=O)N1N=C2C3CCN(CC3)C2C1c1cccc2ccccc12 (stereo not given),-1,0,16*,-1,4,-13,11,
O=C1NC(=O)N(Cc2ccco2)C(=O)/C1=C/C=C/c1ccco1,.,.,31*,0,6,-1,12,
COc1ccc(Cn2c(N)c(C(=O)NCc3ccco3)c3nc4ccccc4nc32)cc1OC,-19,2,32*,1,2,9,7,
CC(=O)N1N=C2C3CCN(CC3)C2C1c1ccc(C)cc1 (stereo not given),0,0,1,-1,2,-21,.,
CCN1C(=O)C(=Cc2ccc(N3CCOCC3)o2)C(=O)N(CC)C1=S,.,.,1,1,5,-2,.,
C[C@H]1CCC/C=C/C2C[C@H](O)CC2[C@H](O)/C=C/C(=O)O1 (stereo not given in full),-26,0,4,-1,51*,46*,.,S1P3 antag-2=16;S1P4 antag conf=97*;S1P1 antag=28
O=c1c2ccccc2nc(Cc2ccccc2)n1-c1ccc(O)cc1,-12,0,11,0,-16,-9,.,
COc1ccccc1CCNCc1ccc(OC)c(OC)c1OC,5,0,4,2,-20,1,.,
CC1CCC[C@H](O)CCCCCc2cc(O)cc(O)c2C(=O)O1 (stereo not given in full),17,0,17*,0,1,11,25*,
O=C1CC(c2cccnc2)=NN1c1ccccc1,1,0,13,3,-11,-14,.,
O=C1NC(=O)N(Cc2ccccc2)C(=O)/C1=C\C=C\c1ccco1,1,5,2,0,-20,-16,.,
Cc1ccc(S(=O)(=O)N(C)C/N=C(\N)N[N+](=O)[O-])cc1,16,0,15*,-1,-2,0,7,
Cc1nc2c(=O)n(C)c(=O)nc-2n(C)n1,-27,293*,31*,2,97*,.,38*,Redox H2O2 DR=2.8*
SMILES,Arbovirus anti,Redox H2O2 prof,p97 ATPase inh,S1P4 ag,S1P4 antagonist,S1P3 antag-1,p97 inh conf,others
CNC(=O)OCc1n(C)cc[n+]1C,8,0,2,2,-8,-4,.,
CN1C(=O)CN=C(c2ccccc2)c2cc([N+](=O)[O-])ccc21,1,.,-1,1,-12,-7,.,
CN1CCC(n2nccc2N)CC1,1,3,15*,1,-5,-13,2,
COCCCNC(=O)c1c(NC(=O)c2ccco2)n(Cc2ccccc2)c2nc3ccccc3nc12,-2,-1,24*,3,1,-6,4,
CCC(=NCC1CCCO1)c1c(O)n(-c2ccccc2C)c(=O)[nH]c1=O (stereo not given),.,.,10,93*,6,-7,.,S1P4 ag conf=-3;S1P1 ag=-8
N#CC(C#N)=NNc1ccc(S(N)(=O)=O)cc1,.,.,23*,1,-14,-6,25*,
c1ccc2c(c1)Sc1ccccc1N2CC1CN2CCC1CC2 (stereo not given),.,.,18*,1,15,9,15*,
C[C@]12CC[C@@H]3c4ccc(O)c(O)c4CC[C@H]3[C@@H]1CC[C@@H]2O,8,.,23*,0,8,-5,5,
O=P(NC(c1ccccc1)c1ccccc1)(Oc1ccccc1)Oc1ccccc1,-12,1,-9,-1,-21,13,.,
Nc1ccnn1C1CCNCC1,6,3,2,1,-7,-5,.,
COCCNC(=O)c1c(NC(=O)c2ccc(Br)o2)n(Cc2ccccc2)c2nc3ccccc3nc12,1,0,8,2,15,-7,.,
COC(=O)c1cn(C(=O)c2cccc3ccccc23)c2ccccc12,.,.,4,0,-4,-2,.,
CCOC(=O)c1c(NS(=O)(=O)c2ccccc2)n(CCCOC)c2nc3ccccc3nc12,1,0,45*,2,5,2,17*,
Cc1ccc(S(=O)(=O)N(C)CCCC(=O)N2CCN(c3ccccn3)CC2)cc1,0,1,1,0,-6,-38,.,

# Assay outcomes from PubChem BioAssay.
